Measurements as given in PubChem BioAssay AID624117 (National Center for Advancing Translational Sciences (NCATS), 2012).
Records with an inconclusive call do not appear. A number with no mark means an inactive call. Calls come from the whole dose curve; as a rule, active = well fitted curve in the direction sought with a large enough effect; inconclusive = small, poorly fitted or top-dose-only effect, or another doubt; inactive = no such curve, though single readings can be large or run the other way.

Experiment: qHTS Assay for Rab9 Promoter Activators: Hit Validation Using Renilla Luciferase Read-Out; note: % of control where 0% means no effect
Details: Huh7 NPC1 promoter Renilla luciferase reporter, 24 h; series mostly up to 76.9 µM; activation (negative = inhibition): at the top concentration
Summary of the method: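 Hit validation in Huh7 NPC promoter-luciferase reporter line: compound treatment 24 h at 37 deg C, then luminescence measured after 10 min room-temperature incubation with […] reagent.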

Structure (SMILES) | activation (negative = inhibition) [%]
COc1cccc(C(C(=O)NC2CCCC2)N(CCC(C)C)C(=O)CCC(=O)Nc2cc(C)on2)c1 (centres undefined) | 14.4
COc1ccc(NC(=O)CN(C)C(=O)c2ccc(=O)[nH]c2)cc1 | 3.53
COc1cccc(NC(=O)CN2C(=O)CSc3ccc(S(=O)(=O)N4CCC(C)CC4)cc32)c1 | -28.4
O=C(CSc1nnc(Cc2cc(=O)[nH]c(=O)[nH]2)n1-c1ccc(Cl)cc1)NC1CCCC1 | 2.15
CCCC(C)NC(=O)c1ccc(OCc2ccc(Cl)cc2)c(OC)c1 (centres undefined) | -10.1
Cc1ccc(NC(=O)c2ncc(Cl)c(Cl)c2Cl)cc1C | -49.1
COCCSc1ncnc2c1oc1nc3c(cc12)COC(C)(C)C3 | -6.48
CC(C)CC(=O)N1CCN(c2ccc(NC(=O)c3ccco3)cc2)CC1 | -4.48
CCOC(=O)c1ccc(NC(=O)Oc2cc(C)c(Cl)cc2C(C)C)cc1 | -2.91
CCN(C(=O)COC(=O)c1ccc(C=O)cc1)c1c(N)n(Cc2ccccc2)c(=O)[nH]c1=O | 4.76
CC(Sc1ncnc2c1cnn2-c1ccccc1)C(=O)Nc1ccc(N2CCOCC2)cc1 (centres undefined) | -7.01
COc1cccc(C2Nc3ccccc3NC3=C2C(=O)CC(C)(C)C3)c1 (centres undefined) | -1.62
COc1ccc(NC(=O)CCCN2C(=O)C(c3ccccc3)Oc3cccnc32)cc1OC (centres undefined) | -6
O=S(=O)(c1cccs1)N1CCN(c2ncccn2)CC1 | -5.33
Cc1ccc(NC(=O)NC(=O)c2ccccc2)cc1F | -13.6
O=C(CN1C(=O)COc2ccc(Cl)cc21)NCC1CCCO1 (centres undefined) | 1.1
OCCC1CN(Cc2nc3ccccc3s2)CCN1C1CCCC1 (centres undefined) | 0.367
O=C(C[N+]1(CC#Cc2ccccc2)CCCCC1)c1ccccc1 | 5.82
COCCNC(=O)C1CCC(CNS(=O)(=O)c2ccc(F)cc2)CC1 (centres undefined) | -8.21
O=C(NCCSCc1c(F)cccc1Cl)c1ccc(CN2CCOCC2)cc1 | -51.8

Structure (SMILES) | activation (negative = inhibition) [%]
CCN(CC(=O)N(CC(C)C)c1c(N)n(CC(C)C)c(=O)[nH]c1=O)Cc1nc2ccccc2c(=O)[nH]1 | -6.08
COC(=O)Nc1nc2ccc(Br)cc2s1 | -6.1
S=C1NCN(CCc2ccccc2)CN1Cc1ccccc1 | -2.18
Cc1nc(-c2ccccn2)sc1C(=O)Nc1ccc(F)cc1F | -5.7
CC(=O)NC(=S)Nc1ccc2oc(-c3cc(F)c(F)cc3Cl)nc2c1 | 0.138
CCOC(=O)C1(Cc2cccc(Cl)c2)CCCN(C(=O)CCSC)C1 (centres undefined) | -4.4
CC1(C)CC(=O)c2c(O)c(-c3ccccc3)c(=O)n(-c3ccccc3)c2C1 | -3.78
COc1ccc(/C=C\c2onc(C)c2S(=O)(=O)N2CCC(C(=O)NCCC(C)C)CC2)cc1 | 9.81
C=CCOC(=O)N1CCN(c2cccc(C(F)(F)F)c2)CC1 | -2.4
Cc1ccc2nc(Nc3ccc(Cl)cc3)c3nncn3c2c1 | -1.87
CCC(=O)NC(=S)Nc1ccc(N2CCOCC2)cc1 | -0.702
O=C(CCN1C(=O)c2ccccc2C1=O)Nc1ccc(-c2nc3ccccc3s2)cc1 | -11.4
Cc1ccc2c(c1)sc1nc(=O)n(-c3ccccc3)c(=O)n12 | -17.1
O=C(CSc1ncccn1)Nc1cccc2ccccc12 | -0.278
C=CCn1c(C)nnc1SCC(=O)Nc1nccs1 | -1.57
CC(C)(C)C(=O)N/C(N)=N/c1nc2ccccc2o1 | -72.9
O=C(CCCn1c(=O)oc2ccccc21)N1CCN(c2ccccn2)CC1 | -0.368
Cc1nc2sc(C(=O)OC(C)C)c(N)c2c(C)c1C | -0.581
Cc1nc(SCC(=O)NC(=O)NC(C)(C)C)nc(C)c1C | 0.143
